Columns and labels:
Assay in all cases: DAPPL (digital affinity profiling via proximity ligation, sequencing); 10 mM Tris-HCl pH 7.5, 50 mM NaCl, 1 mM DTT, 4% glycerol, room temperature, 30 min; GST-TFs on glutathione beads, 16-mer random dsDNA library, 0.1% formaldehyde crosslink after washing; high values mean tight binding
[1] = target: T1, FEV (Homo sapiens, UniProt Q99581 1-238); conditions: protein: recombinant; tags: N-terminal GST; dsDNA, one strand shown
T1 sequence: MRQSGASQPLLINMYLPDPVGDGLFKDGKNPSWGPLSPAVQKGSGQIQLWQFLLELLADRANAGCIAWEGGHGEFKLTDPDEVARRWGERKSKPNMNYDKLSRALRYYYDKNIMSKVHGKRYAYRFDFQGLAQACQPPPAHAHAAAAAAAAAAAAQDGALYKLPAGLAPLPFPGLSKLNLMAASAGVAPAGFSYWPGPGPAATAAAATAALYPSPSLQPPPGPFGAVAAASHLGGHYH
Outline: (§1)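 Binding signal is given per hexamer as its read frequency for a factor divided by its frequency in the tag-only sample. GST-fused human transcription factors were expressed in yeast, captured on glutathione beads, barcoded with DNA and pooled with that sample, then incubated with 200 nmole of a 16-mer random double-stranded DNA library in Tris/NaCl/DTT/glycerol buffer for 30 min at room temperature. The pools were then washed, crosslinked, proximity-ligated, amplified by PCR and sequenced on an Illumina NextSeq500.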

[2] = target: ETV5 (Homo sapiens, UniProt P41161 1-510); conditions: protein: recombinant; tags: N-terminal GST; dsDNA, one strand shown
ETV5, sequence (P41161 whole entry): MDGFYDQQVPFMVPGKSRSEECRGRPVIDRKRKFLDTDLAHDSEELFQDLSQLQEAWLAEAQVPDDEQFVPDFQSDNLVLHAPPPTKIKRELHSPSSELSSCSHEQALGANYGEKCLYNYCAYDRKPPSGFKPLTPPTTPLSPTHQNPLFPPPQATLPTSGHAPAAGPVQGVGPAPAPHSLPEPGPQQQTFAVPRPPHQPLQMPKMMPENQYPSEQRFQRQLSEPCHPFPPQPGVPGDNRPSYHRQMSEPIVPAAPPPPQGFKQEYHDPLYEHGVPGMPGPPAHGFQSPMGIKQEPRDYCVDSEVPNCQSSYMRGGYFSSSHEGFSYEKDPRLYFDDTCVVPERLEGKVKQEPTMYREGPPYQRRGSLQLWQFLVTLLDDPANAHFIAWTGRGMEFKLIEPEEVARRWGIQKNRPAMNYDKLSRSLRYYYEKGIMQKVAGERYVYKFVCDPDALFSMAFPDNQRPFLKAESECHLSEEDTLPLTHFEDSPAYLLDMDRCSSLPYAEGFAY
Outline: as §1

[3] = target: HSF1 (Homo sapiens, UniProt Q00613 1-529); conditions: protein: recombinant; tags: N-terminal GST; chain copies: 3; dsDNA, one strand shown
HSF1, sequence (Q00613 whole entry): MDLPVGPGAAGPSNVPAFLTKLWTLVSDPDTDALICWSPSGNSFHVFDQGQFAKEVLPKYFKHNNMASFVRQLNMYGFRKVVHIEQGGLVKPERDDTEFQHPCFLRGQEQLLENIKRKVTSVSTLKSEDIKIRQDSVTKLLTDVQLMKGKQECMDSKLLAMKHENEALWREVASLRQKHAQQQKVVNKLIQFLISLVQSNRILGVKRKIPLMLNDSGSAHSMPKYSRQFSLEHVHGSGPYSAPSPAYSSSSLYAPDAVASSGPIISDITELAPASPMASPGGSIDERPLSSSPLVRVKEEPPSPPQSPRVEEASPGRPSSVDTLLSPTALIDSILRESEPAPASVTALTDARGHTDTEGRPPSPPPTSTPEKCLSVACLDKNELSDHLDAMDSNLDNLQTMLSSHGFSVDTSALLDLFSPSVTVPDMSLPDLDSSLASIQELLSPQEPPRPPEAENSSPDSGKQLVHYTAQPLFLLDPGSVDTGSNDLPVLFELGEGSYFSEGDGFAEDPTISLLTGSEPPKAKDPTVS
Outline: as §1

[4] = target: T2, SPIC (Homo sapiens, UniProt Q8N5J4 1-248); conditions: protein: recombinant; tags: N-terminal GST; dsDNA, one strand shown
T2 sequence: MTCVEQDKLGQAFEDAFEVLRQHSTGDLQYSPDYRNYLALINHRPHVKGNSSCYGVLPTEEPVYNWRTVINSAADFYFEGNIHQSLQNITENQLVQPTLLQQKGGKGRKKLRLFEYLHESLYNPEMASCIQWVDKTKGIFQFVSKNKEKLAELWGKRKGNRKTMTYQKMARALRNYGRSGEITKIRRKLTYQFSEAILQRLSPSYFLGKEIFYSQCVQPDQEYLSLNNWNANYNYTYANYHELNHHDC
Outline: as §1

[5] = target: ELF4 (Homo sapiens, UniProt Q99607 1-663); conditions: protein: recombinant; tags: N-terminal GST; dsDNA, one strand shown
ELF4, sequence (Q99607 whole entry): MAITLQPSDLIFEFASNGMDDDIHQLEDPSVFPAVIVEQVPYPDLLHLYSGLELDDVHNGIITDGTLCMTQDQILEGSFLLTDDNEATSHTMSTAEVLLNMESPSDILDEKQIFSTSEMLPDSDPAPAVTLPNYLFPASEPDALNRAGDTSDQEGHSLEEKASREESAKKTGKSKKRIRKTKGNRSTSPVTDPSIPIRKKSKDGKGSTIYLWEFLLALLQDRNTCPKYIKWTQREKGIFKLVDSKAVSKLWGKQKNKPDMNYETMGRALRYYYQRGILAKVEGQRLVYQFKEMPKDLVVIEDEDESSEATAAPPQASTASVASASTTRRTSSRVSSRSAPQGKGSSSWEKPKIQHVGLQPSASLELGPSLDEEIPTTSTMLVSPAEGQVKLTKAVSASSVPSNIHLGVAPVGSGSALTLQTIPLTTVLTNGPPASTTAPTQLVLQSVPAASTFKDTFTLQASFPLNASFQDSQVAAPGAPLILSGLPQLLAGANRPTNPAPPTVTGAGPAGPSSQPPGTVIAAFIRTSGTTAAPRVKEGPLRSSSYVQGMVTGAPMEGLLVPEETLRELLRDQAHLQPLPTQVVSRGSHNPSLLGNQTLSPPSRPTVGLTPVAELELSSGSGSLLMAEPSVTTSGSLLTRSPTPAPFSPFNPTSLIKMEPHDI
Outline: as §1

[6] = target: T3, ELK4 (Homo sapiens, UniProt P28324-2 1-405); conditions: protein: recombinant; tags: N-terminal GST; dsDNA, one strand shown
T3 sequence: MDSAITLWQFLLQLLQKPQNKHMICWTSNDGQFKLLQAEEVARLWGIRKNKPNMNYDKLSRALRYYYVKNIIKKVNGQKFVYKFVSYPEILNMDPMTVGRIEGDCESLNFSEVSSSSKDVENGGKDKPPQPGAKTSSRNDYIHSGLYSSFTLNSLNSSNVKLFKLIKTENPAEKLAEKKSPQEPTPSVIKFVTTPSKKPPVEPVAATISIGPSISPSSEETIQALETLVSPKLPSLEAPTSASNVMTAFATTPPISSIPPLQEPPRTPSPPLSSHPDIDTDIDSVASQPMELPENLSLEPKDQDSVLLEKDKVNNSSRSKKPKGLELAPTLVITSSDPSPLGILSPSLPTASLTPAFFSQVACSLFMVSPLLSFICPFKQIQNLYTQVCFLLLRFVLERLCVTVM
Outline: as §1

[7] = target: T4, ETV2 (Homo sapiens, UniProt O00321 1-342); conditions: protein: recombinant; tags: N-terminal GST; dsDNA, one strand shown
T4 sequence: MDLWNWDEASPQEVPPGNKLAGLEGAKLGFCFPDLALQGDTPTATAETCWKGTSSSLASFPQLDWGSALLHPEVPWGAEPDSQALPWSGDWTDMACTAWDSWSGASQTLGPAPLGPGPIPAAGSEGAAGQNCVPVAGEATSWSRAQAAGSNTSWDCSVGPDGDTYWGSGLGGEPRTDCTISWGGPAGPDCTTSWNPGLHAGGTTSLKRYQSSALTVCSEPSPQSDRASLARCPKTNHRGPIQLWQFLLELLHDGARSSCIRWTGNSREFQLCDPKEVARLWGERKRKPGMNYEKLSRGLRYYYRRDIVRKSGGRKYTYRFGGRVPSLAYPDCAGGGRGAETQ
Outline: as §1

[8] = target: T5, ELF3 (Homo sapiens, UniProt P78545 1-371); conditions: protein: recombinant; tags: N-terminal GST; dsDNA, one strand shown
T5 sequence: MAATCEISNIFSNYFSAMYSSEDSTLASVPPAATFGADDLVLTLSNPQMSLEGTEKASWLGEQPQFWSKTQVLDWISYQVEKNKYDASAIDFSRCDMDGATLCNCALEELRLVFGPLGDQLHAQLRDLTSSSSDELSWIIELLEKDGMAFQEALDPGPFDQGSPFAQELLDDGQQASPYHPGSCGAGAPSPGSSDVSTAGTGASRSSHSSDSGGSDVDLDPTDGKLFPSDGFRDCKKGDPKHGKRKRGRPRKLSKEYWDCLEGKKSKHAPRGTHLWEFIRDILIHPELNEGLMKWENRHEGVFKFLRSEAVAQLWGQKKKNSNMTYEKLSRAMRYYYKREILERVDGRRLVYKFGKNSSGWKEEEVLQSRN
Outline: as §1

[9] = target: CRX (Homo sapiens, UniProt O43186 1-299); conditions: protein: recombinant; tags: N-terminal GST; dsDNA, one strand shown
CRX, sequence (O43186 whole entry): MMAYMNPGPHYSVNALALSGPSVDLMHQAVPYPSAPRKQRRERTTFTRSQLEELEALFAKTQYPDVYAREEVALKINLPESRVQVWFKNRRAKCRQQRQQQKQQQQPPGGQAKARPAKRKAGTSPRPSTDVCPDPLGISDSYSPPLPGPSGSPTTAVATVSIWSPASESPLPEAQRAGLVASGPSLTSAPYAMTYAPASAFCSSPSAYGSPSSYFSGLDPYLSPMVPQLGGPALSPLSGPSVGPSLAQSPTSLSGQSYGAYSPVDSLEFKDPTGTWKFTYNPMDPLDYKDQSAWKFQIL
Outline: as §1

**Q.** How did the binding signal [1] turn out when TATTTA was run?
**A.** The binding signal was 1.4 fold enrichment (6-mer frequency, TF over GST control).

**Q.** What about the binding signal [2] of the same sequence?
**A.** The binding signal was 1.47 fold enrichment (6-mer frequency, TF over GST control).

**Q.** What about the binding signal [3] of the same sequence?
**A.** The binding signal was 1.75 fold enrichment (6-mer frequency, TF over GST control).

**Q.** And the binding signal [4]?
**A.** The binding signal was 1.69 fold enrichment (6-mer frequency, TF over GST control).

**Q.** What about the binding signal [5] of the same sequence?
**A.** Its binding signal is 1.45 fold enrichment (6-mer frequency, TF over GST control).

**Q.** What about the binding signal [6] of the same sequence?
**A.** The binding signal was 1.66 fold enrichment (6-mer frequency, TF over GST control).

**Q.** And the binding signal [7]?
**A.** The binding signal was 1.43 fold enrichment (6-mer frequency, TF over GST control).

**Q.** And the binding signal [8]?
**A.** The binding signal was 1.57 fold enrichment (6-mer frequency, TF over GST control).

**Q.** And the binding signal [9]?
**A.** Its binding signal is 2.47 fold enrichment (6-mer frequency, TF over GST control).
